About 14,000 (4.5%) of roughly 310,000 compounds showed an effect of 50% or more. The effect is printed as a negative number. For the sample, strong results were picked, then their nearest neighbours and some compounds at random.
target: human ether-à-go-go-related gene (hERG) potassium channel (human, UniProt Q12809); experiment: primary screen, population patch clamp on CHO cells stably expressing hERG; higher = less effect of the substance
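Also: peak tail current of the secondary pulse compared with the same well before compound.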

Chain of human ether-à-go-go-related gene (hERG) potassium channel (Q12809 whole entry, looked up): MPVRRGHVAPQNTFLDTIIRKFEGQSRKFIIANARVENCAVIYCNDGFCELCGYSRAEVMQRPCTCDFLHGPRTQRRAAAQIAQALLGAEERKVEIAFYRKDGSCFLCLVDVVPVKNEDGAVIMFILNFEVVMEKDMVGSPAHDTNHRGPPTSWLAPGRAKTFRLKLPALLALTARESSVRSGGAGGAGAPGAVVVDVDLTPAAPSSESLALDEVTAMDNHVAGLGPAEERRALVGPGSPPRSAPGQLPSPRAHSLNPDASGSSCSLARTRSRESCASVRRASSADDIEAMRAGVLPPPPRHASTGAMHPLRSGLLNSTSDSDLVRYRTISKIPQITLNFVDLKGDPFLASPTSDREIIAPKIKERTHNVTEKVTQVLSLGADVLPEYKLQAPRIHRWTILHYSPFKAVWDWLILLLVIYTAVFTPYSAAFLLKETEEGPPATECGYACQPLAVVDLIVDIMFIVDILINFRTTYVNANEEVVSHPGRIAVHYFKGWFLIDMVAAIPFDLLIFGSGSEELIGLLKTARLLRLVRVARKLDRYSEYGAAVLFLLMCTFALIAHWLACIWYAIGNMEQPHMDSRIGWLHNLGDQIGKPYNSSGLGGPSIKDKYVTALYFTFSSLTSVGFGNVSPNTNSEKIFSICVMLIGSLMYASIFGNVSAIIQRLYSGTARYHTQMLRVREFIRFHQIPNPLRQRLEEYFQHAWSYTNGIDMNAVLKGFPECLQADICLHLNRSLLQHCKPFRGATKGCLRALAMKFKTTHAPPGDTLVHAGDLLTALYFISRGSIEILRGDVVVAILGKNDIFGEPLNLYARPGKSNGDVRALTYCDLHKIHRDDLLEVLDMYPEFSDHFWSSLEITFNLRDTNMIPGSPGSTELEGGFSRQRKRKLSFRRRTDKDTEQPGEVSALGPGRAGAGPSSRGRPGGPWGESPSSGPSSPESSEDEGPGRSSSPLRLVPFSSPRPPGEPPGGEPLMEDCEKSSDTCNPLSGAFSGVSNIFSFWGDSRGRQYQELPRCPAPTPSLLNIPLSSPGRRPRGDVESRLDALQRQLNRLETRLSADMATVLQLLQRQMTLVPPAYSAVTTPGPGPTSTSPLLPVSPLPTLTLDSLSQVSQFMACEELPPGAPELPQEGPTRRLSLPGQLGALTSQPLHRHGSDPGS

| Structure (SMILES) | hERG current change (%, negative = inhibition) at 10uM |
| --- | --- |
| O=C(Nc1cccc2c1CCCC2)c1ccc(Cl)c([N+](=O)[O-])c1 | 5.81% |
| COc1ccc(CN(C)Cc2nc(Cc3ccccc3Cl)no2)cc1OC | -10.9% |
| CCOCCCNC(=O)C1CCN(Cc2ccc(OCc3ccccc3)c(OC)c2)CC1.O=C(O)C(=O)O | -43.3% |
| CCOC(=O)c1c(N)nn(C(=O)c2ccccc2F)c1-c1ccc(OC)cc1 | 3.53% |
| CSc1nc(-c2ccccc2)nc2c1COC(C)(C)C2 | 5.03% |
| Cc1ccccc1NC(=O)C1C2CCCCC21 (stereo not shown) | 6.99% |
| O=C(N/N=C/c1cc([N+](=O)[O-])c(N2CCOCC2)cc1N1CCOCC1)c1cccnc1 | -22.4% |
| Cc1ccc(S(=O)(=O)N(CC(=O)NCCSCc2ccco2)c2ccc(F)cc2)cc1 | -28.3% |
| Cc1ccc(NC(=S)N/N=C/c2ccc([N+](=O)[O-])s2)cc1 | -3.04% |
| COCCN(Cc1cc2cc3c(cc2nc1Cl)OCO3)C(=O)Nc1ccccc1OC | 16.3% |
| O=C(N/C(=C/c1ccc(F)cc1)C(=O)N1CCCCC1)c1ccco1 | -18.7% |
| COc1cc(NC(=O)Cn2nc(C(F)(F)F)c(Br)c2C)cc([N+](=O)[O-])c1 | 27.7% |
| Cl.O=C1CSC(c2ccccc2F)N1CCN1CCCCC1 (stereo not shown) | -10.6% |
| COc1ccc(N2CCN(C(=O)CCNC(=O)Cn3ccc4ccccc4c3=O)CC2)cc1 | -8.61% |
| Cc1nc(SCC(=O)Nc2ccc(C)c(F)c2)c2oc3ccccc3c2n1 | 4.4% |
| CN(C)S(=O)(=O)c1ccc(N2CCCC2)c(C(=O)NCc2ccc(Cl)cc2)c1 | -68.5% |
| COc1ccc(C(=O)NN/C(C)=C/C(=O)c2ccccc2)cc1 | 4.41% |
| O=C(NCC1(N2CCOCC2)CCCCC1)c1ccc(Cl)c(S(=O)(=O)NCc2ccco2)c1 | -52.1% |
| CC(C)(C)C(=O)N1CCN(c2nc3ccc(Cl)cc3s2)CC1 | -12.2% |
| O=C(c1ccc([N+](=O)[O-])cc1)N(Cc1cccs1)C1CCS(=O)(=O)C1 (stereo not shown) | -50% |
| Cc1[nH]nc(-c2ccc(OCc3cnn(-c4ccccc4)c3)c(C)c2O)c1Oc1ccccc1 | 12% |
| Cc1oc(-c2ccc(Cl)cc2)nc1CN1CCCC(C(=O)NCCCN2CCOCC2)C1 (stereo not shown) | -19.4% |
| COc1ccc(S(=O)(=O)N2CCOCC2)cc1C(=O)N(C)CCOc1ccc(Cl)cc1 | -79.8% |

| Structure (SMILES) | hERG current change (%, negative = inhibition) at 10uM |
| --- | --- |
| O=C(Nc1cccc(F)c1)c1cccc2c1C(=O)N(C1CCCCC1)C2 | 12.2% |
| CCc1ccc([C@@H]2C[C@H]3CN(Cc4ccccc4OC)C(=O)[C@]34CCCN24)cc1 | -70.7% |
| CC1CCCC(N2CCN(C(=O)c3ccc([N+](=O)[O-])cc3)CC2)C1.O=C(O)C(=O)O (stereo not shown) | -71.9% |
| Cc1cc(C)c[n+](-c2[nH]c(=O)sc2/C=N/N=C(\N)[S-])c1 | 22% |
| N#Cc1nc(-c2ccccc2F)oc1NCc1cccc2c1OCO2 | -24.9% |
| O=C(CCS(=O)(=O)c1ccc(Br)s1)NC1CCCC1 | 6.05% |
| O=c1c2ccccc2nnn1Cc1ccccc1 | 35.3% |
| CCOC(=O)C1CCN(CCC(=O)Nc2ccc(Cl)cc2)CC1 | -62.4% |
| O=C(OCC(=O)N(Cc1ccccc1)Cc1ccccc1)c1ccccc1NCCO | -15.4% |
| Cc1cc(CNC(=O)COc2ccc(C#N)cc2)c2ccccc2n1 | -47.2% |
| CCOC(=O)c1cn2nc(N3CCCC3)ccc2n1 | 1.32% |
| COC(=O)C1=C(c2ccc(F)cc2OCc2ccccc2)C[C@@H]2CC[C@H]1N2C | -52% |
| CCCNC(=O)C1(CC2CC(c3ccccc3)=NO2)CCN(C(=O)c2cc(OCC)c(OCC)c(OCC)c2)CC1 (stereo not shown) | -34.6% |
| O=C(CCC1CCCCC1)NCc1ccccn1 | -10.8% |
| CC1CC1C(=O)OCc1cc(=O)n2cc(Br)ccc2n1 (stereo not shown) | -16.2% |
| CC(C(=O)O)N1C(=O)c2cccc3cccc1c23 (stereo not shown) | 1.97% |
| COc1ccc(CNC(=O)COc2ccc(OC)cc2)cc1 | 13.8% |
| CN1C(C(=O)NCc2ccc(OC(F)(F)F)cc2)CC2Cn3c(nc4ccccc43)C21 (stereo not shown) | -78.7% |
| CCOc1cc2[nH]c(=S)n(CCCN(CC)CC)c(=O)c2cc1OCC | -29.6% |
| CCOC(=O)c1ccc(N2CN(CC)CNC2=S)cc1 | 7.25% |
| Cc1oc2ccc(Br)cc2c(=O)c1-c1nn[nH]n1 | 3.71% |
| OCCCNc1nc(-c2ccc(Cl)cc2)nc2ccccc12 | -63.1% |
| CCN(CC)CCCNc1nc2cc(OC)c(OC)cc2c2nc(-c3cccnc3)nn12 | -2.29% |
